# Hit rate of the full screen: of about 5,500 compounds, about 2,000 (36%) were called active. Not shown: some 18% with an inconclusive outcome. The list shows a part of the results. A number with no mark means an inactive call. Cut-off read from the data, not from the text of the source: active = normalized growth mostly below about 0.91 (no sharp cut-off); inconclusive = no clear call, values can overlap the other calls; inactive = mostly above about 0.92.
# Test: chemical genetic growth profiling, strain panel (AID 1159580);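 note: tested at 20 µM; growth read once vehicle control cultures reached saturation at 30 °C; 1 = growth at the plate median or of vehicle wells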
# Settings: S. cerevisiae deletion strains, growth OD
smiles,measurement,setting,value
CCNC(=S)N/N=C\c1cc(Cl)cc(Cl)c1O,normalized growth,"locus YAR019C, strain CDC15, stronger effect = lower value",0.926
same,normalized growth,"locus YBL105C, strain PKC1, stronger effect = lower value",0.938
same,normalized growth,"locus YBR135W, strain CKS1, stronger effect = lower value",0.92
same,normalized growth,"locus YBR136W, strain MEC1, stronger effect = lower value",0.931
same,normalized growth,"locus YBR160W, strain CDC28, stronger effect = lower value",0.922
same,normalized growth,"locus YDL017W, strain CDC7, stronger effect = lower value",0.925
same,normalized growth,"locus YDL028C, strain MPS1, stronger effect = lower value",0.927
same,normalized growth,"locus YDL101C, strain DUN1, stronger effect = lower value",0.923
same,normalized growth,"locus YDL108W, strain KIN28, stronger effect = lower value",0.928
same,normalized growth,"locus YDL132W, strain cdc53, stronger effect = lower value",0.948
same,normalized growth,"locus YDL214C, strain PRR2, stronger effect = lower value",0.83
same,normalized growth,"locus YDR052C, strain DBF4, stronger effect = lower value",0.929
same,normalized growth,"locus YDR054C, strain cdc34, stronger effect = lower value",0.938
same,normalized growth,"locus YDR226W, strain ADK1, stronger effect = lower value",0.941
same,normalized growth,"locus YDR477W, strain SNF1, stronger effect = lower value",0.733
same,normalized growth,"locus YER123W, strain YCK3, stronger effect = lower value",0.577 (active)
same,normalized growth,"locus YER133W, strain GLC7, stronger effect = lower value",0.752
same,normalized growth,"locus YFL009W, strain cdc4, stronger effect = lower value",0.911
same,normalized growth,"locus YFL029C, strain CAK1, stronger effect = lower value",0.919
same,normalized growth,"locus YFR003C, strain YPI1, stronger effect = lower value",0.937
same,normalized growth,"locus YFR019W, strain FAB1, stronger effect = lower value",0.873
same,normalized growth,"locus YFR028C, strain CDC14, stronger effect = lower value",0.947
same,normalized growth,"locus YGR040W, strain KSS1, stronger effect = lower value",0.775
same,normalized growth,"locus YGR052W, strain FMP48, stronger effect = lower value",0.709
same,normalized growth,"locus YGR092W, strain DBF2, stronger effect = lower value",0.313 (active)
same,normalized growth,"locus YHR030C, strain SLT2, stronger effect = lower value",0.446 (active)
same,normalized growth,"locus YHR079C, strain IRE1, stronger effect = lower value",0.341 (active)
same,normalized growth,"locus YHR082C, strain KSP1, stronger effect = lower value",0.699
same,normalized growth,"locus YHR205W, strain SCH9, stronger effect = lower value",0.778
same,normalized growth,"locus YIL147C, strain SLN1, stronger effect = lower value",0.923
same,normalized growth,"locus YJL095W, strain BCK1, stronger effect = lower value",0.568
same,normalized growth,"locus YJL128C, strain PBS2, stronger effect = lower value",0.925
same,normalized growth,"locus YJL157C, strain FAR1, stronger effect = lower value",0.774
same,normalized growth,"locus YJR016C, strain ILV3, stronger effect = lower value",0.93
same,normalized growth,"locus YJR066W, strain TOR1 (second series), stronger effect = lower value",0.654
same,normalized growth,"locus YJR066W, strain TOR1, stronger effect = lower value",0.509
same,normalized growth,"locus YKL048C, strain ELM1, stronger effect = lower value",0.825
same,normalized growth,"locus YKL067W, strain YNK1, stronger effect = lower value",0.875
same,normalized growth,"locus YKL101W, strain HSL1, stronger effect = lower value",0.76
same,normalized growth,"locus YKL193C, strain SDS22, stronger effect = lower value",0.908
same,normalized growth,"locus YKL203C, strain TOR2, stronger effect = lower value",0.686 (active)
same,normalized growth,"locus YLR113W, strain HOG1, stronger effect = lower value",0.706 (active)
same,normalized growth,"locus YLR133W, strain CKI1, stronger effect = lower value",0.804
same,normalized growth,"locus YLR403W, strain SFP1, stronger effect = lower value",0.746
same,normalized growth,"locus YML070W, strain DAK1, stronger effect = lower value",0.809
same,normalized growth,"locus YMR001C, strain CDC5, stronger effect = lower value",0.923
same,normalized growth,"locus YMR205C, strain PFK2 (second series), stronger effect = lower value",0.805
same,normalized growth,"locus YMR277W, strain FCP1, stronger effect = lower value",0.916
same,normalized growth,"locus YNL006W, strain LST8, stronger effect = lower value",0.919
same,normalized growth,"locus YNL020C, strain ARK1, stronger effect = lower value",0.749
same,normalized growth,"locus YNL161W, strain CBK1, stronger effect = lower value",0.926
same,normalized growth,"locus YNL183C, strain NPR1, stronger effect = lower value",0.589
same,normalized growth,"locus YNL207W, strain RIO2, stronger effect = lower value",0.91
same,normalized growth,"locus YNL222W, strain SSU72, stronger effect = lower value",0.93
same,normalized growth,"locus YNL307C, strain MCK1 (second series), stronger effect = lower value",0.647
same,normalized growth,"locus YOL078W, strain AVO1, stronger effect = lower value",0.916
same,normalized growth,"locus YOL136C, strain PFK27, stronger effect = lower value",0.778
same,normalized growth,"locus YOR061W, strain CKA2, stronger effect = lower value",0.801
same,normalized growth,"locus YOR119C, strain RIO1, stronger effect = lower value",0.78
same,normalized growth,"locus YOR231W, strain MKK1, stronger effect = lower value",0.471 (active)
same,normalized growth,"locus YOR329C, strain SCD5, stronger effect = lower value",0.926
same,normalized growth,"locus YPL031C, strain PHO85, stronger effect = lower value",0.635 (active)
same,normalized growth,"locus YPL153C, strain RAD53, stronger effect = lower value",0.621 (active)
same,normalized growth,"locus YPL204W, strain HRR25, stronger effect = lower value",0.642 (active)
same,normalized growth,"locus YPL209C, strain IPL1, stronger effect = lower value",0.919
same,normalized growth,"locus YPL256C, strain CLN2, stronger effect = lower value",0.495 (active)
same,normalized growth,"locus YPR025C, strain CCL1, stronger effect = lower value",0.923
same,normalized growth,"locus YPR106W, strain ISR1, stronger effect = lower value",0.947
same,normalized growth,"locus YPR111W, strain DBF20, stronger effect = lower value",0.938
same,normalized growth,"strain NNK1, stronger effect = lower value",0.94
same,normalized growth,"strain TSCII, stronger effect = lower value",0.912
